Measurements reported in PubChem BioAssay (NCI).
The panel holds about 79,000 compounds, 15% with a hit somewhere; the sample as a whole holds those more often. Cut-off read from the data, not from the text of the source: active = growth inhibition above about 70%; inactive = the rest.

Experiments:
[1] = NCI Yeast Anticancer Drug Screen. Data for the rad50 strain (AID 155);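 note: 0% = growth of vehicle-only cultures of the same strain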; settings: S. cerevisiae rad50 strain growth inhibition; at 50.0 µM; active compounds read high
In short: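 Inhibition values express reduced yeast growth in compound-treated cultures relative to vehicle-treated controls.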

[2] = NCI Yeast Anticancer Drug Screen. Data for the mec2-1 strain (AID 157); settings: S. cerevisiae mec2-1 strain, at 50.0 µM, active compounds read high
In short: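 Cells of the genetically defined mec2-1 yeast strain are incubated with test compound. Inhibition of growth is calculated against vehicle-treated controls.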

[3] = NCI Yeast Anticancer Drug Screen. Data for the sgs1 mgt1 strain (AID 161);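 note: 0% = growth of cultures given vehicle only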; settings: S. cerevisiae sgs1 mgt1 strain, at 50.0 µM, active compounds read high
In short: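 Inhibition of yeast growth, normalised to vehicle-treated controls, is reported for a strain bearing genetic alterations in DNA damage repair.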

[4] = NCI Yeast Anticancer Drug Screen. Data for the cln2 rad14 strain (AID 165);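 note: 0% = growth equal to vehicle treated cultures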; settings: S. cerevisiae cln2 rad14 strain, at 50.0 µM, active compounds read high
In short: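 The screen exposed genetically defined yeast (cln2 rad14) to test compounds and scored growth inhibition relative to vehicle-treated controls.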

[5] = NCI Yeast Anticancer Drug Screen. Data for the bub3 strain (AID 167); settings: S. cerevisiae bub3 mutant strain, at 50.0 µM, active compounds read high
In short: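 Steps: expose the mutant yeast strain to compound; grow alongside vehicle-treated cultures; measure growth; express inhibition against the vehicle cultures.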

[6] = NCI Yeast Anticancer Drug Screen. Data for the mlh1 rad18 strain (AID 175); settings: S. cerevisiae mlh1 rad18 strain growth inhibition; at 50.0 µM; active compounds read high
In short: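 Compound-treated yeast growth, normalised to vehicle controls. Strain bears defined DNA repair mutations.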

Measured: growth inhibition

O=[N+]([O-])c1ccc(Cl)c(/C=C/c2ncccn2)c1
inactive: [1] 11.4% | [2] 10.1% | [3] 7.9% | [4] -28.1% | [5] -1.45% | [6] 13.9%

COc1cc(Nc2cnc3ccc(C(F)(F)F)cc3n2)cc(OC)c1OC
inactive: [1] -0.3% | [2] 4.9% | [3] 1.15% | [4] -0.8% | [5] -16.9% | [6] -3.5%

CC(=O)Nc1ccc(N=C2c3ccccc3-c3ccc([N+](=O)[O-])cc32)cc1
inactive: [1] -6.1% | [2] -10.8% | [3] 11.2% | [4] -11.7% | [5] -5.7% | [6] -13.6%

CCOc1ccc2ccccc2c1
inactive: [1] -28.2% | [2] 0.7% | [3] 1.25% | [4] -49.5% | [5] -3.15% | [6] -19.7%

CCCCN(CCOc1ccnc(=O)[nH]1)CC(C)C
inactive: [1] 6% | [2] 13.2% | [3] -3.2% | [4] -35.5% | [5] 11.3% | [6] -7.7%

COc1ccc(C(CCOS(=O)(=O)c2ccc(Br)cc2)(c2ccc(OC)cc2)c2ccc(OC)cc2)cc1
inactive: [1] 0.9% | [2] 12.8% | [3] -13.1% | [4] -23.6% | [5] 0% | [6] 15.6%

O=C(NCCN1CCOCC1)c1ccc(I)cc1
inactive: [1] 31.8% | [2] 28.9% | [3] 45% | [4] 38.4% | [5] 32.1% | [6] 43.3%

O=C1O/C(=C(/Cl)c2cccc3ccccc23)c2ccccc21
inactive: [1] -40.2% | [2] -67.8% | [3] -38.4% | [4] 9.55% | [5] -16.9% | [6] -38%

Cc1cc(C(c2ccc(Nc3ccccc3)cc2)c2ccc(Nc3ccccc3)cc2)ccc1Nc1ccccc1
inactive: [1] 2.35% | [2] -4.65% | [3] 7.5% | [4] -7.05% | [5] 5.5% | [6] -19.1%

CC1(C)CC(=O)C(C=O)C(=O)C1
inactive: [1] -6.85% | [2] -13.7% | [3] -38.3% | [4] -2.3% | [5] 3% | [6] -22.9%

c1ccc(C[P+]2(c3ccccc3)c3ccccc3-c3ccccc32)cc1
inactive: [1] -25.9% | [2] -8% | [3] -11.2% | [4] 4.15% | [5] -6.6% | [6] -38.2%

C[Si](C)(C)CSC#N
inactive: [1] -16.6% | [2] 6.45% | [3] 12.5% | [4] 4.65% | [5] 2.75% | [6] 11.5%

COC1(OC)CCCc2c1no[n+]2[O-]
inactive: [1] -43.4% | [2] -11.3% | [3] -50.2% | [4] -16.7% | [5] 16.5% | [6] -21.2%

CC1=CC(=O)C(C(C)C)=CC1=Nc1ccc(N(C)C)cc1
inactive: [1] -24.9% | [2] -26.3% | [3] -12.4% | [4] -33% | [5] 42.4% | [6] -12.3%

Cc1c(-c2ccccc2)nnn1-c1ccc(F)cc1F
inactive: [1] 1.7% | [2] -28.8% | [3] 13.4% | [4] -10.6% | [5] 20.8% | [6] -9.35%

COc1cc(C(=O)CBr)c(OC)cc1C
inactive: [1] 10.9% | [2] -10.7% | [3] 38% | [4] 17% | [5] 2.15% | [6] 46.8%

CC1=CC(O)CC(C)(C)C1/C=C/C(C)=C/C=C/C(C)=C/C=C/C=C(C)/C=C/C=C(C)/C=C/C1=C(C)CC(O)CC1(C)C (stereo unspecified)
inactive: [1] 14.4% | [2] -15.4% | [3] 22.6% | [4] 16.4% | [5] -30.9% | [6] -37.1%

CN(C)c1ccc(C(=O)C2N=NCC2c2ccccc2)cc1 (stereo unspecified)
inactive: [1] 10.3% | [2] -1.3% | [3] 13% | [4] 7.3% | [5] 12.8% | [6] 17.2%

Cc1cccc(CC(N)C(=O)O)c1 (stereo unspecified)
inactive: [1] -5.15% | [2] 5.1% | [3] -6.95% | [4] -3.3% | [5] 4% | [6] -9.8%

CC(=O)NC1C(O)C(O)C(CO)OC1n1nc(SCc2ccccc2)c(=O)[nH]c1=O (stereo unspecified)
inactive: [1] 3.9% | [2] 11.9% | [3] -12.9% | [4] -5.65% | [5] -24.4% | [6] -36.5%

NC(CSCCC(=O)O)C(=O)O (stereo unspecified)
inactive: [1] -16.9% | [2] -10.3% | [3] -7.45% | [4] -39.6% | [5] -3.05% | [6] -12.4%

CC(=O)Nc1ccc(/C=N\NC(=S)Nc2ccc(F)cc2)cc1
inactive: [1] -13.4% | [2] -12.7% | [3] -3.9% | [4] -53.1% | [5] 4.65% | [6] -18.8%

COc1ccc2c(c1)OCc1c-2oc2ccccc2c1=O
inactive: [1] -24.8% | [2] -4.55% | [3] -10.9% | [4] -25.4% | [5] -3.95% | [6] -5.3%

O=[N+]([O-])c1ccccc1S(=O)(=O)NC1c2ccccc2Oc2ccccc21
inactive: [1] 31.9% | [2] 28.3% | [3] 19.4% | [4] 2.75% | [5] -0.8% | [6] 43.6%

CC(=O)OCC1OC(n2c(Br)nc3c2c(=O)n(C)c(=O)n3C)C(OC(C)=O)C1OC(C)=O (stereo unspecified)
inactive: [1] -19.9% | [2] -1.3% | [3] -14.3% | [4] -7.95% | [5] -0.95% | [6] 0.25%

CC(=O)Oc1cccc2c1C(=O)c1ccccc1C2=O
inactive: [1] 30% | [2] 5.3% | [3] 22.4% | [4] -4.2% | [5] 11.3% | [6] -10%

OCCN(CCO)c1ccc2c(C(F)(F)F)cc(C(F)(F)F)nc2n1
inactive: [1] 0.45% | [2] -8.25% | [3] 15.8% | [4] 0.7% | [5] 10.6% | [6] 16.1%

O=c1oc(Cl)cc2oc(=O)n(-c3ccccc3)c(=O)c12
inactive: [1] 10.8% | [2] 7% | [3] 18.8% | [4] -3.15% | [5] -9.25% | [6] 9.45%

CCC(C)c1cc(C(C)(C)C)cc(-n2nc3ccccc3n2)c1OS(=O)(=O)c1cccc(N)c1 (stereo unspecified)
inactive: [1] -4.4% | [2] -27.1% | [3] -12.8% | [4] 2.7% | [5] -16.9% | [6] -22%

CCC1(C#CCN2C(=O)c3ccccc3C2=O)C=CC2(CC1)OCCO2 (stereo unspecified)
inactive: [1] 10.2% | [2] 18.2% | [3] 26.2% | [4] 0.6% | [5] 2.5% | [6] 48.9%

Cc1sc2nc3n(c(=O)c2c1C)N=C(c1ccc([N+](=O)[O-])cc1)CS3
inactive: [1] 9.15% | [2] -14.9% | [3] -10.1% | [4] 24.1% | [5] 7.2% | [6] -8.1%

CCC(C)CC(C)C1=NC(C)(C)CC(C)O1 (stereo unspecified)
inactive: [1] 3.65% | [2] -6.55% | [3] 0.75% | [4] -16.6% | [5] 0.2% | [6] 8.3%

O=C1CCSC(=S)N1c1ccccc1
inactive: [1] 38.2% | [2] 4.8% | [3] 23.8% | [4] -32.2% | [5] -5.4% | [6] 27.1%

CCOC(=O)NC(=S)Nc1nonc1-c1ccccc1
inactive: [1] 1.35% | [2] 2% | [3] 36% | [4] -9.65% | [5] 15.6% | [6] 26.2%

ClCC/C(=C(/Cl)c1ccccc1)c1ccccc1
inactive: [1] -0.65% | [2] 5.6% | [3] 6.65% | [4] 4.8% | [5] -14.3% | [6] 3.1%

O=C(/C=C/c1ccccc1)NC(=S)Nc1cc(Cl)ccc1O
inactive: [1] 2.55% | [2] 7.8% | [3] 6.25% | [4] 5.5% | [5] 12.7% | [6] 6.85%

O=C(COc1cccc(Cl)c1)Nc1ccc(C(=O)CCl)cc1
inactive: [1] 23.9% | [2] 49.5% | [3] 35.9% | [4] 11.8% | [5] 47% | [6] 44.5%

O=C1CCCCCCCCCCC1Br (stereo unspecified)
inactive: [1] 43.2% | [2] 3.15% | [3] 34.4% | [4] 31.9% | [5] 23.3% | [6] 21.4%

CCN(CC)CCOC(=O)COc1ccc(Cc2ccccc2)cc1
inactive: [1] 14.7% | [2] 3.55% | [3] 14.3% | [4] 15.6% | [5] -9.4% | [6] 11.3%

C=C(Cl)C(=C)CCC(Cl)C(C)C (stereo unspecified)
inactive: [1] -6.15% | [2] -9.4% | [3] 1.6% | [4] 20.6% | [5] 0.25% | [6] 0.55%

CN(C)C=Nc1ccn(CCO)c(=O)n1
inactive: [1] 21.6% | [2] -16.9% | [3] 23.6% | [4] 19.1% | [5] 21.9% | [6] 33.2%
